SARS PLP yeast: SARS-CoV PLP inhibition in yeast. 330,000 tested, 0.19% active. S. cerevisiae expressing SARS-CoV PLpro, growth rescue. Potency, µM (titrated, usually from 32.9 µM), for the others: at the top dose activity, positive = growth rescue, most hits filed as activators; calls by dose curve; also: potency is read from the fitted curve at half-maximal effect; 0% is about no effect; nearly all actives have a fitted effect of over 55% in size
Pf growth 96h: inhibits malaria parasite growth, 96 h. P. falciparum luciferase reporter growth, 96 h. Potency, µM (titrated, usually from 28.7 µM), for inactives: at the top dose activity change, negative = inhibition, usual class: inhibitors. 320,000 tested, 6.9% active. AID 504834; also: potency is read from the fitted curve at half-maximal effect; % is scaled to controls: 0 for no effect and ±100 for the full control effect
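Parasite growth measured via integrated firefly luciferase reporter in P. falciparum. Infected erythrocytes at 2% hematocrit, 0.05% parasitemia final were treated 96 hours at 37 C under 5% CO2, and luminescence was read.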
Cycloheximide cs: counter-screen for Shiga toxin inhibitors: cycloheximide protein synthesis inhibition | cell reporter, cycloheximide protein synthesis inhibition counterscreen | max response, % | 300,000 tested, 12% active | AID 2314; in the data active = max response mostly above about 13%, no sharp cut-off; inactive = mostly below about 14%; also: read at 38.3 µM for the half of the compounds with a filed dose; 0% is about no effect
Shiga toxin inh: inhibitors of Shiga toxin in Vero cells | Vero cells, Shiga toxin protein synthesis inhibition reporter | inhibition, % at 38.7 µM | 290,000 tested, 9.2% active | AID 2315; in the data active = inhibition mostly above about 28%, no sharp cut-off; inactive = mostly below about 43%; also: 0% is about no effect
Pf growth 48h: inhibits P. falciparum growth in the first generation, 48 h; P. falciparum luciferase growth in erythrocytes, 48 h; Potency, µM (titrated, usually from 28.7 µM), inactives show at the top dose activity change, negative = inhibition, most hits filed as inhibitors; 310,000 tested, 5.9% active; AID 504832; also: potency is read from the fitted curve at half-maximal effect; % is scaled to controls: 0 for no effect and ±100 for the full control effect
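In quantitative HTS format, infected erythrocytes bearing luciferase-reporter parasites were treated for a single generation at 37 C. Luminescence after adding detection reagent served as the growth measure.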
AMA1-RON2 inh: AMA1-RON2 (P. falciparum) interaction inhibition; AlphaScreen AMA1-biotinylated RON2 peptide binding; Potency, µM (doses to about 58.2 µM), inactives show at the top dose activity change, negative = inhibition, actives largely listed as inhibitors; 360,000 tested, 0.2% active; AID 720542;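 also: potency is read from the fitted curve at half-maximal effect; 0% = vehicle wells and -100% = peptide control; nearly all actives have a fitted effect of over 45% in size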
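AMA1 (3D7) with his tag at 25 nM final met compounds first, then biotinylated RON2 peptide at 25 nM; detection used donor plus acceptor beads, 10 µg/mL apiece, read by AlphaScreen after 30 min at room temperature.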
Starred values were filed as active, the others as inactive; i = inactive; ? = inconclusive; nt = no result shown; ! = not confirmed by another sample; [ ] = dose if it differs, or a comment. Rows were chosen to be rich in hits. Some 19% of all compounds tested hit in one or more screens of this group. Unless noted, calls follow the shape of the dose curve; as a rule, active = well fitted curve in the direction sought with a large enough effect; inconclusive = small, poorly fitted or top-dose-only effect, or another doubt; inactive = no such curve, though single readings can be large; an effect the other way counts as inactive or inconclusive.

SMILES	SARS PLP yeast	Pf growth 96h	Cycloheximide cs	Shiga toxin inh	Pf growth 48h	AMA1-RON2 inh
O=C(CS(=O)(=O)Cc1ccccc1)Nc1ncccn1	-3%	7%	-2	-3	-8%	-16%
O=C(Nc1cccc(S(=O)(=O)N2CCCCCC2)c1)c1cc(=O)c2ccccc2o1	-3%	?	-3	18	?	-4%
Cc1nn(CC(=O)Nc2ccc(N3CCOCC3)cc2)c(C)c1Cl	-5%	-17%	8.8*	35	15%	13%
Nc1nc(N)c(C=Nc2ccc(Br)cc2)c(Nc2ccc(Br)cc2)n1	-7%	0.33µM*	9	21	0.59µM*	0%
O=C(NNC(=O)C12CC3CC(CC(C3)C1)C2)c1cnccn1	?	?	-1	-19	?	11%
O=C(Nc1nc(-c2ccccc2)cs1)c1cccc(S(=O)(=O)N2CCN(Cc3ccccc3)CC2)c1	-12%	?	-3	-4	nt	-8%
O=C(NC[C@@H]1CCCO1)c1cccc2c1C(=O)c1ccc(Cl)cc1S2(=O)=O	0%	?	nt	nt	-3%	3%
COC(=O)c1c(NC(=O)c2nc3nc(C)cc(C(F)F)n3n2)sc2c1CCC2	9%	5.2µM*	-2	-5	?	12%
COc1ccc(OC)c(/C=N/NC(=O)c2cnccn2)c1	0%	63%	9	69*	-3%	11%
CCc1nnc(NC(=O)c2ccc(Cl)nc2)s1	-1%	61%	32*	75*	27%	0%
CC(=C/c1ccco1)/C=N/N1CCN(c2ccccc2)CC1	-8%	i	46*	86*	251%	1%
CC(=O)OCC(CO)OC(C)=O (centres undefined) (tested in a mixture with another compound)	nt	nt	-4	-16	nt	nt
Cc1nc2c(Br)cc(Br)cc2c(=O)n1-c1ccccc1NC1OCC(O)C(O)C1O (centres undefined)	nt	nt	nt	nt	nt	-11%
COc1ccc(CNC(=O)C(=O)NCCC2CCCCN2S(=O)(=O)c2cccs2)cc1 (centres undefined)	0%	?	nt	nt	?	-6%
COc1ccc(/C=C/C(=O)NC(=S)NNC(=O)c2cc(OC)c(OC)c(OC)c2)cc1	1%	?	8	-4	15µM*	97%
CN(C)CCCNc1c2c(nc3ccccc13)CCC2	1%	2%	9	16	10µM*	-1%
Nc1nc2ccccc2n1/N=C/c1ccc([N+](=O)[O-])s1	-53%	1.5µM*	6	14	?	3%
N#Cc1nc(COc2ccccc2Cl)oc1NCc1ccco1	-1%	?	11	83	-23%	-3%
CC(C)(C)OC(=O)C[C@H]1C/C=C\C[C@@H](CC(=O)NCCO)C(=O)N[C@H](C(C)(C)C)COC1=O	-4%	nt	nt	nt	nt	0%
COc1cc(CN2CCc3ccccc3C2)ccc1O	0%	7%	30*	54*	3%	-23%
CSc1ccc(S(=O)(=O)Nc2ccc3c(c2)OCCO3)cc1	16%	-10%	-3	-8	14%	0%
Cc1cccc2c1-c1sc(C(=O)Nc3ccccc3N3CCN(C)CC3)cc1CO2	-1%	?	-3	22	?	-6%
O=C(Nc1nnc(SCC(=O)N2CCCC2)s1)C1CC(=O)N(c2ccc(F)cc2)C1 (centres undefined)	7%	12µM*	-3	9	-23%	-1%
CCOc1cc(/C=C2\C(=O)N(Cc3ccc(C)cc3)C(C)=C2C(=O)OC)ccc1O	2%	18%	-3	-13	?	?
CCOc1ccc(N(C(=O)c2cc3ccccc3oc2=O)C2C=CS(=O)(=O)C2)cc1 (centres undefined)	0%	?	28*	78*	-7%	-10%
SMILES	SARS PLP yeast	Pf growth 96h	Cycloheximide cs	Shiga toxin inh	Pf growth 48h	AMA1-RON2 inh
Cn1c(SCC(=O)Nc2cccc3ccccc23)nc(O)cc1=O	4%	?	-3	10	10µM*	3%
Nc1c(C=C2C=CC(=O)C=C2)c(=O)nc2snc(SCc3ccccc3)n12	0%	33%	33*	47*	1%	47%
NC(=O)c1ccsc1NC(=O)CCc1ccccc1	2%	-11%	44*	nt	84%	5%
CS(=O)(=O)N(CC(=O)N1CCN(Cc2ccccc2)CC1)c1cccc(F)c1	2%	20%	-2	13	12%	4%
O=C(CSCC(=O)Nc1nc(-c2ccc3c(c2)OCO3)cs1)Nc1nccs1	0%	-30%	-2	6	?	53%
C/C(=N\NC(=O)Cc1ccccc1)c1cccs1	5%	68%	9	-1	31%	-1%
COc1cccc(N2CCN(C(=O)c3ccc(OC)c(S(=O)(=O)NC4CC4)c3)CC2)c1	nt	nt	nt	nt	nt	-3%
CN(C)CCN(C(=O)c1ccc(C(=O)c2ccccc2)cc1)c1nc2cc3c(cc2s1)OCO3	-4%	12%	10*	21	13%	-25%
CCCOc1cc(N)ccc1C(=O)OCCN(CC)CC	nt	0.72µM*!	nt	nt	15%	0%
CC1CCN(c2ncnc3c2cnn3-c2ccccc2)CC1	-4%	141%	42*	75*	nt	23%
Cc1cccc(-n2nc(C(=O)c3ccco3)cc(-c3nc4ccccc4[nH]3)c2=N)c1	3%	?	1	-1	?	34%
Cc1ccccc1-n1nc(C(=O)c2cccs2)cc(-c2nc3ccccc3[nH]2)c1=N	4%	?	-2	8	3.7µM*	34%
O=C(NNCc1ccc(O)cc1)c1ccccc1Cl	3%	107%	46*	39*	98%	-2%
CC(=O)c1cccc(NC(=O)C(C)OC(=O)CCc2nc3ccccc3c(=O)[nH]2)c1 (centres undefined)	-2%	nt	nt	nt	nt	-9%
O=C1c2ccccc2C(=O)c2c1ccc(C(=O)N1CCCCC1)c2NCCO	5%	15%	-4	-13	-4%	-5%
CC(NC(=O)c1cc2c(s1)CS(=O)(=O)C2)c1ccccc1 (centres undefined)	-5%	52%	-10	-5	11%	0%
CC(C)NCC(O)(c1ccc(Cl)cc1)c1ccc(Cl)cc1	1%	1.5µM*	-3	2	12µM*	8%
c1cncc(-c2nc(NCCCn3ccnc3)c3ccccc3n2)c1	3%	?	7	-8	-16%	?
Cc1c(C(=O)NNC(=S)Nc2ccc(S(N)(=O)=O)cc2)oc2ccccc12	0%	?	-2	-2	?	131%
O=C(NC(=S)Nc1ccc(Cl)cc1)c1ccccc1	0%	116%	89*	72*	82%	-9%
Cc1occc1C(=O)Nc1ccc2c(c1)OCCO2	-17%	-26%	107*	100*	146%	-9%
C[C@@H](NC(=O)C(=O)c1c[nH]c2ccccc12)c1ccccc1	nt	nt	nt	nt	nt	-5%
CC1CCN(C(=O)c2cc3c(ccc4ccccc43)o2)CC1	-4%	-28%	20*	77*	258%	-1%

Screening data as filed in PubChem.
